Rows were chosen to be rich in hits. Some 3.8% of all compounds tested hit in one or more screens of this group.
HSF1 activator: increases HSF-1 driven luciferase reporter signal; NIH3T3-HGL HSF-1 luciferase reporter, MG132, 8 h; 100% = twice DMSO control signal; activation, % at 9 µM; 1.7% of 300,000 active; AID 504408;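 active = mean replicate activation of at least 50% with a set share of replicates each reaching 50%; inconclusive = only one of those two conditions met; inactive = mean below 50% and too few replicates reaching it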;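 note: 0% = median of the neutral control wells and 100% = twice that signal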
MITF TRPM1 HTS: activators of MITF-driven TRPM1 promoter activity in SK-MEL-5 cells; SK-MEL-5 TRPM1-promoter luciferase, 24 h; % of positive control, neutral wells = 0; 0.75% of 300,000 active; activation, % at 12.5 µM;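 active = mean activation of at least 80% with every replicate also reaching 80%; inconclusive = mean reaches 80% but some replicate falls short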;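 note: 0% = neutral control wells and 100% = parthenolide positive control wells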
esBAF inh: inhibitors of esBAF chromatin remodeling in mouse ES cells; Bmi1-luciferase knock-in reporter, 24 h; 100% = twice the neutral-well signal; 2% of 350,000 active; reporter increase, % at 12.5 µM; in the data active = activation above about 40%; inconclusive = no clear call, values can overlap the other calls;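 note: 0% = median of the plate's neutral control wells and 100% = double that signal; a rise in the Bmi1 reporter signal indicates esBAF inhibition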
HSF1 inh: HSF1 inhibition; 0.77% of 300,000 active; activity change, negative = inhibition, % at 7.5 µM (by protocol); AID 2098; NIH3T3-HGL HSE-luciferase, MG132-induced, luminescence 8 h; hits give low values;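 active = more than half of replicate wells show activity change below -50%, luminescence cut by over half; inconclusive = some wells, but at most half, below -50%; inactive = no replicate well below -50%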;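 note: luciferase reports HSF-1 transcriptional activity via heat shock element; 0% = median of DMSO wells and -100% = zero luminescence signal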
Wnt bcat act: Wnt/beta-catenin pathway activation | Wnt/beta-catenin reporter cell assay, activator, plate reader | activation, % at 9.35 µM | 1.2% of 300,000 active; in the data active = activation above about 30%, passing the limit was not always enough; inconclusive = no clear call, values can overlap the other calls;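 note: 0% = neutral control wells and 100% = positive control wells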
Numbers without * were called inactive.

Cc1ccc(SCc2nc3ccccc3[nH]2)cc1 was read as HSF1 activator 90*, MITF TRPM1 HTS 73, esBAF inh inconclusive and HSF1 inh 35.
`COc1ccc(NC(=O)N(C)C[C@H]2OCCCC[C@@H](C)Oc3ccc(NS(C)(=O)=O)cc3C(=O)N([C@H](C)CO)C[C@H]2C)cc1` gave esBAF inh 6.
For COc1cccc(/C=C2\N=C3CCCCCN3C2=O)c1 the results were HSF1 activator 23, MITF TRPM1 HTS -1, esBAF inh 3, HSF1 inh 6 and Wnt bcat act 36*.
Screening O=C(CSc1nnc(-c2ccc(Br)o2)n1Cc1ccccc1)c1ccccc1F returned HSF1 activator 72*, MITF TRPM1 HTS -18, esBAF inh -2, HSF1 inh 32 and Wnt bcat act -2.
Screening Cc1ccc(C)n1-c1ccc(-c2ccn[nH]2)cc1 returned HSF1 activator -2, MITF TRPM1 HTS 8, esBAF inh 1, HSF1 inh -14 and Wnt bcat act 2.
For CCNC(=S)N1CCN(S(=O)(=O)c2cccc(C(F)(F)F)c2)CC1 the results were HSF1 activator 72*, MITF TRPM1 HTS 6, esBAF inh 2 and HSF1 inh 30.
Screening COc1ccc2c(n1)Sc1nc3ccccc3nc1N2 returned HSF1 activator 55*, MITF TRPM1 HTS -8, esBAF inh 23, HSF1 inh 27 and Wnt bcat act 40*.
CCOC(=O)N1CCN(S(=O)(=O)c2cc(Cl)c(OC)cc2Cl)CC1 was read as HSF1 activator 70*, MITF TRPM1 HTS 8, esBAF inh 1, HSF1 inh 41 and Wnt bcat act -4.
For COc1cccc2sc3ccc(C#Cc4ccc(N)cc4)cc3c(=O)c12 the results were HSF1 activator -4, MITF TRPM1 HTS 102*, esBAF inh 61*, HSF1 inh 6 and Wnt bcat act 37*.
Screening C[C@H](CO)N1C[C@H](C)[C@H](CN(C)CC2CC2)Oc2ccc(NS(C)(=O)=O)cc2CC1=O returned esBAF inh -4.
`COC(=O)c1c(-c2ccc(S(C)(=O)=O)cc2)sc2ccc(OC)cc12` gave MITF TRPM1 HTS 107*, esBAF inh 59* and Wnt bcat act 47*.
For COc1ccccc1C(=O)N/C(=C\c1cn(S(=O)(=O)N(C)C)c2ccccc12)C(=O)NCCN1CCOCC1 the results were HSF1 activator -83, MITF TRPM1 HTS -8, esBAF inh 7 and HSF1 inh -80*.
C[C@@H]1CN([C@@H](C)CO)C(=O)c2cc(NC(=O)NC3CCCCC3)ccc2O[C@@H](C)CCCCO[C@H]1CN(C)S(=O)(=O)c1ccc(F)cc1 was read as esBAF inh -1.
COCC#Cc1cnc2c(c1)C(=O)N([C@@H](C)CO)C[C@@H](C)[C@H](CN(C)C(=O)c1ccc3c(c1)OCO3)O2 was read as esBAF inh 1.
`C[C@@H]1CCCCO[C@@H](CN(C)Cc2ccc(C(F)(F)F)cc2)[C@@H](C)CN([C@@H](C)CO)C(=O)c2cc(NS(=O)(=O)c3ccc(Cl)cc3)ccc2O1` gave esBAF inh -2.
Screening C[C@@H]1CCCCO[C@@H](CN(C)C(=O)Nc2ccc(C(F)(F)F)cc2)[C@@H](C)CN([C@H](C)CO)C(=O)c2cc(NC(=O)C3CCCCC3)ccc2O1 returned esBAF inh 1.
CC(=NNc1ccc([N+](=O)[O-])cn1)c1ccccc1 was read as MITF TRPM1 HTS 92*, esBAF inh 88* and Wnt bcat act 6.
C[C@@H]1CCCCO[C@@H](CN(C)Cc2ccc(C(F)(F)F)cc2)[C@@H](C)CN([C@@H](C)CO)C(=O)c2cc(NC(=O)CCCN(C)C)ccc2O1 was read as esBAF inh -11.
Screening CC1CC2(CCCCC2)Nc2ccc3ccccc3c21 (stereo not drawn) returned HSF1 activator 58*, MITF TRPM1 HTS 2, esBAF inh 0 and HSF1 inh 38.
For Cc1cc(C)nc(NC(=S)Nc2ccccc2)n1 the results were HSF1 activator 51*, MITF TRPM1 HTS 6, HSF1 inh 26 and Wnt bcat act 5.
Screening Cc1ccccc1/C=N/NC(=O)c1sccc1C returned HSF1 activator 55*, MITF TRPM1 HTS 79, HSF1 inh 37 and Wnt bcat act 80*.
`COc1ccccc1Cc1c(-c2ccc(C)cc2)nc2ccc(Br)cn12` gave esBAF inh 9 and Wnt bcat act -2.
`Cc1ccc(C(c2cc(Cl)c3cccnc3c2O)N2CCN(C)CC2)cc1` (stereo not drawn) gave HSF1 activator 11, MITF TRPM1 HTS -10, esBAF inh -1 and HSF1 inh -3.
N/C(Cc1cccs1)=N\OC(=O)COc1ccc(Cl)cc1Cl was read as HSF1 activator inconclusive, MITF TRPM1 HTS inconclusive, esBAF inh 71* and HSF1 inh 31.
Screening COc1ccccc1S(=O)(=O)N[C@H]1C=C[C@H](CC(=O)NCc2cc(F)cc(F)c2)O[C@H]1CO returned esBAF inh -1.
COc1ccc(-c2cnnc(N/N=C/c3ccc(O)c(O)c3)n2)cc1 was read as HSF1 activator -15, MITF TRPM1 HTS -4, HSF1 inh -5 and Wnt bcat act 0.
COC(=O)c1cn[nH]c1NC(=S)Nc1ccc(Cl)c(Cl)c1 was read as HSF1 activator -67, MITF TRPM1 HTS 16, esBAF inh 1 and HSF1 inh -60*.
Screening CCC(=O)Nc1ccc2c(c1)OC[C@H](C)N(C(=O)Cc1cccnc1)C[C@@H](C)[C@H](OC)CN(C)C2=O returned esBAF inh -2.
CN(C)CC(O)c1ccc(C=Cc2ccc(Cl)cc2)cc1 (stereo not drawn) was read as MITF TRPM1 HTS -78, esBAF inh 49* and Wnt bcat act inconclusive.
COc1ccc(Br)cc1/C=N/NC(=O)c1ccc(COc2ccc3c(c2)CCC3)o1 was read as HSF1 activator 16, MITF TRPM1 HTS 21, esBAF inh 56*, HSF1 inh 17 and Wnt bcat act -2.
Screening CCN(C(=O)COC(=O)CCS(=O)(=O)c1ccccc1)c1c(N)n(Cc2ccccc2)c(=O)[nH]c1=O returned esBAF inh 1 and Wnt bcat act 39*.
Screening Cc1ccc(Nc2nc(N)nc(CCl)n2)c(C)c1 returned HSF1 activator -59, HSF1 inh -63* and Wnt bcat act 14.
`O=C(O)c1cc(-c2ccc(/C=N/N3C(=O)C4C5C=CC(CC5)C4C3=O)o2)ccc1Cl` (stereo not drawn) gave HSF1 activator 12, MITF TRPM1 HTS 1, HSF1 inh 1 and Wnt bcat act 0.
For C/C=C/c1cnc2c(c1)C(=O)N([C@H](C)CO)C[C@H](C)[C@@H](CN(C)C(=O)NC1CCCCC1)O2 the results were esBAF inh 1.
For COc1ccc(NC(=O)Nc2ccc3c(c2)[C@@H]2C[C@H](CC(=O)NCc4ccc(-c5ccccc5)cc4)O[C@@H](CO)[C@@H]2O3)cc1 the results were esBAF inh 10.
For N#Cc1c(N)c(C(=O)c2ccccc2)n2c1CCCC2 the results were HSF1 activator -11, MITF TRPM1 HTS 8, esBAF inh -10, HSF1 inh -12 and Wnt bcat act -1.
